Screening data (PubChem BioAssay)
Rows were chosen to be rich in hits. Some 10% of all compounds tested hit in one or more screens of this group.
GLS inhibitor = blocks human kidney-isoform glutaminase activity; Potency, µM (titrated, usually from 45.5 µM), without a hit: top-dose activity change, negative = inhibition, hits mostly inhibitors; O94925; GLS enzymatic activity, qHTS titration; 410,000 compounds, 0.21% hits; note: % is set by controls: 0 for no effect and ±100 for the full control effect
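Compounds were pin-transferred onto hKGA, after which L-glutamine (1 mM solution) and a detection mix of glutamate oxidase, HRP and Amplex Red were added. Initial and 30 min RT fluorescence reads were collected.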
G9a inh = G9a (human) methyltransferase inhibition; AID 504332; 350,000 compounds, 8.8% hits; G9a H3K9 monomethylation, AlphaScreen, 2 h; Potency, µM (series often up to 102 µM), without a hit: at the top dose activity, negative = inhibition, usual class: inhibitors; Q96KQ7; note: % is set by controls: 0 for no effect and ±100 for the full control effect; nearly all actives have a fitted effect of over 75% in size
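G9a (20 nM) was preincubated 15 min with compound, then reacted 2 h at room temperature with 500 nM biotin-H3K9 peptide and 20 µM SAM. Monomethyl-H3K9 detected by AlphaScreen using anti-H3K9me1 antibody.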
JMJD2A Tudor = JMJD2A Tudor domain (human) inhibition; O75164; AlphaScreen JMJD2A-Tudor / H3K4me3 peptide binding; Potency, µM (series often up to 114 µM), inactives show at the top dose activity change, negative = inhibition, most hits filed as inhibitors; 390,000 compounds, 4.4% hits; AID 504339; note: % is set by controls: 0 for no effect and ±100 for the full control effect; nearly all actives have a fitted effect of over 50% in size
HP1b chromo inh = HP1-beta chromodomain-methylated histone interaction inhibition | Potency, µM (titrated, usually from 114 µM), for the others: top-dose activity change, negative = inhibition, hits mostly inhibitors | P83916 | 390,000 compounds, 0.56% hits | AlphaScreen HP1-beta / biotin-H3K9me3 peptide binding | AID 540317; note: nearly all actives have a fitted effect of over 70% in size
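AlphaScreen: HP1-beta (50 nM) preformed 30 min with biotin-H3(1-18)K9me3 peptide (50 nM) in PBS pH 7.4, 0.01% Tween-20. Compound added for 30 min at RT, then streptavidin donor/nickel chelate acceptor beads (10 ug/mL) for 30 min.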
BAZ2B block = inhibitors of human BAZ2B bromodomain; Q9UIF8; AlphaScreen BAZ2B-H3K14Ac peptide displacement; 360,000 compounds, 4.4% hits; Potency, µM (titrated, usually from 114 µM), inactives show at the top dose activity change, negative = inhibition, actives largely listed as inhibitors; AID 504333; note: % is set by controls: 0 for no effect and ±100 for the full control effect; nearly all actives have a fitted effect of over 60% in size
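In this displacement format the biotinylated H3(5-23) peptide acetylated at Lys14 serves as ligand at 50 nM, with BAZ2B at 50 nM in PBS pH 7.4 containing 0.01% Tween-20. Donor and acceptor beads are 10 ug/mL final.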
Numbers without * were called inactive; ? = inconclusive; . = no result given; [ ] = remark or other dose. Calls come from the whole dose curve; as a rule, active = well fitted curve in the direction sought with a large enough effect; inconclusive = small, poorly fitted or top-dose-only effect, or another doubt; inactive = no such curve, though single readings can be large; an effect the other way counts as inactive or inconclusive. Potency is the fitted concentration of half-maximal effect.

SMILES | GLS inhibitor | G9a inh | JMJD2A Tudor | HP1b chromo inh | BAZ2B block
O=C(Nc1ccc(N2CCCC2)c(Cl)c1)c1cccc(-c2cc3ccccc3oc2=O)c1 | 10% | 45µM* | -25% | -9% | -11%
S=c1[nH]nc(Cn2nnc3ccccc32)n1-c1ccc(Cl)cc1 | -1% | 11µM* | -6% | 49% | -7%
COc1ccc(C2C(C(C)=O)=C(O)C(=O)N2CCc2ccccc2)c(OC)c1 (stereo not given) | -7% | ? | 32µM* | 11% | ?
O=C(COC(=O)c1ccccc1Br)NCC1CCCCC1 | -4% | . | 14% | 23% | .
Cc1sc(-c2ccccn2)nc1OC(=O)c1ccc(Cl)cc1 | 6% | ? | 25µM* | -3% | 1%
Cc1cc(NC(=O)Cc2ccsc2)ccc1Br | -1% | -11% | -4% | 48% | 8%
CCN(CC)S(=O)(=O)c1ccc(Cl)c(C(=O)NCc2ccccc2Cl)c1 | -5% | 11%[59 µM] | 2% | 62% | -5%
COCC(C)n1c(-c2ccc3c(c2)NC(=O)CO3)csc1=Nc1ccc(OC(F)F)cc1 (stereo not given) | -10% | -4%[12.7 µM] | ? | ? | 13µM*
O=C(NC(=S)Nn1cnnc1)c1cccc(Br)c1 | 34% | 11µM* | -16% | -24% | -25%
CC1=C(C(N)=O)C(c2cccc(C)c2)n2nc(-c3ccc(Cl)cc3)nc2N1 (stereo not given) | 6% | 11%[59 µM] | -6% | 65% | 3%
CCC(=O)Nc1cccc2cccnc12 | 4% | -12%[59 µM] | 6% | 67% | -5%
O=C(CSc1nnc(-c2cccnc2)n1C1CCCCC1)NC1CCCCC1 | 0% | -8% | -4% | 17% | 10%
CC(C)NC(=O)c1onc(CSc2cccc(F)c2)c1C(=O)O | 3% | 22%[0.501 µM] | -28% | 6% | 57%
Cc1coc2cc3oc(=O)c(CC(=O)NCc4cccc(Cl)c4)c(C)c3cc12 | -12% | -32%[59 µM] | -13% | 16% | -4%
CCNC(=O)C1(C)CCN1CCC(=O)c1ccc(C)cc1 (stereo not given) | 3% | . | . | . | .
C=CCn1c(C)cc(-c2csc(NC)n2)c1C | -3% | 8.9µM* | 40µM* | ? | .
CC(=O)Nc1ccc2nc(-c3ccco3)[nH]c2c1 | -5% | ? | 4% | 9% | -18%
COC(=O)Nc1ccc(S(=O)(=O)N(CCO)CC(F)(F)C(F)F)cc1 | -3% | 24%[59 µM] | 9%[57.1 µM] | 34% | -4%
Cc1ccc(C)n1-c1ccc(N2CCOCC2)c([N+](=O)[O-])c1 | 4% | . | ? | -18% | ?
COc1cccc(-c2cc(C(=O)NCc3ccccc3)[nH]n2)c1 | -13% | -4%[59 µM] | -10% | -17% | 3%
CC(C)CNC(=S)Nc1ccc(S(N)(=O)=O)cc1 | 17% | 40µM* | -12% | -17% | -4%
CCOc1cc(-c2nc(C)c(C(C)=O)n2O)ccc1OCC(=O)Nc1cccc(C)c1 | 4% | 50µM* | -28% | 7% | -16%
Cc1cc(C(=O)CSc2nnnn2-c2ccc(O)cc2)c(C)n1C | 19% | ? | 45µM* | ? | -10%
Cc1cccc(NC(=O)c2sc3nc(N)c(C#N)cc3c2N)c1 | 17% | 10µM* | 35µM* | 12% | -10%
CCCn1cc(SCC(=O)NCc2ccco2)c2ccccc21 | -8% | 40µM* | -31% | 15% | ?
SMILES | GLS inhibitor | G9a inh | JMJD2A Tudor | HP1b chromo inh | BAZ2B block
CC(=O)c1c(C)[nH]c(C(=O)NCC2CCCCC2)c1C | -5% | 40µM* | -18% | 13% | -13%
CCN1/C(=C/C=C/C=C/c2sc3ccccc3[n+]2CC)Sc2ccccc21 | ? | 28µM* | . | . | 11µM*
Cc1ccc(N2C(=O)CC(Sc3nccc(C)n3)C2=O)cc1 (stereo not given) | -5% | ? | -8% | 83% | -11%
Cn1cccc1/C=C1\SC(=S)N(NC(=O)c2cccc(Cl)c2)C1=O | -4% | 22µM* | 28µM* | ? | 28µM*
Fc1ccc(-c2cc(C(F)(F)F)n3ncnc3n2)cc1 | 2% | 13µM* | ? | 22% | -24%
O=C(COc1ccc(CNC[C@H]2O[C@@H](n3ccc(=O)[nH]c3=O)[C@H](O)[C@@H]2O)cc1)Nc1ccccn1 | -12% | . | . | . | .
CCN(Cc1ccccc1)C1CCN(Cc2ccc(SC)cc2)CC1 | -11% | ? | 2.5µM* | ? | 50µM*
O=C(Nc1ccccc1)C12CC1/C(=N\O)c1ccccc1O2 (stereo not given) | . | 27%[59 µM] | . | . | .
O=c1c2ccccc2c2ccccc2c(=O)n1Cc1ccc2c(c1)OCO2 | -6% | . | . | . | .
O=C(O)c1c(C(=O)N2N=C3/C(=C/c4ccccc4)CCCC3C2c2ccccc2)cccc1[N+](=O)[O-] (stereo not given) | -23% | 50µM* | -21% | 16% | ?
Cc1ccc(-n2nc3ccc(N)cc3n2)cc1C | 5% | 10µM* | -25% | -12% | 50µM*
COC(=O)c1sc2nc(SCC(=O)N(C)c3ccccc3)n(N)c(=O)c2c1C | -1% | 25µM* | -7% | 24% | 10%
COc1cccc(C(=O)NCCS(=O)(=O)N2CCCCCC2)c1 | 2% | ? | -13% | 15% | -3%
COc1cc(C2SCC(=O)N2CCN2CCCCC2)ccc1O (stereo not given) | 28% | 50µM* | -1% | 31% | -14%
COc1ccc(-c2nc(SCc3ccccc3)n(S(C)(=O)=O)n2)cc1 | . | 22%[59 µM] | 3% | 45% | -20%
O=C(/C=C/c1ccc(O)cc1)c1ccc(NC2=C(N3CCCCC3)C(=O)c3ccccc3C2=O)cc1 | 18% | 14µM* | 20µM* | -68% | ?
CC(=O)NCCNc1nc(-c2ccccc2C)nc2ccccc12 | . | 6%[0.501 µM] | . | . | .
CCn1cc(C(=O)NC(=S)Nc2cccc(O)c2)cn1 | 40% | 11µM* | -3% | 3% | 6%
COc1cc(C2C(C(=O)c3ccc(C)o3)=C(O)C(=O)N2c2cc(C)on2)cc(OC)c1OC (stereo not given) | 6% | 0%[59 µM] | -2% | 30% | 6%
O=C(C1CCC(Cn2c(=O)c3sccc3n(Cc3cccc(F)c3)c2=O)CC1)N1CCCCC1 (stereo not given) | 0% | 10%[59 µM] | -32% | 22% | -19%
COc1ccc(C(=O)Nc2ccc(NC(=O)Cc3ccccc3)cn2)cc1 | ? | 11µM* | -10% | 32% | 14%
CCOC(=O)c1nc2cc3n(c(CC(C)C)c-2c1C)CC(C)=C3C | -8% | 3.2µM* | ? | 25% | ?
O=[N+]([O-])c1ccccc1Nc1ccccc1[N+](=O)[O-] | -1% | . | -19% | 22% | .
Cc1cccc(N/N=C/c2ccncc2)c1 | -26% | 50µM* | ? | -9% | -39%
